Experiment [1] can be described thus: qHTS for Hypoxia signaling pathway (HIF-1) agonists against the NCATS CANVASS Library (AID 1347375). The method in brief: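 HRE-bla ME-180 cells (0.5% dialyzed FBS) were pre-incubated 5 hrs at 37C, then exposed to compounds in an 11-point series for 17 hrs. Read-out was CCF4-AM beta-lactamase FRET (460/530 nm emissions), with CellTiter-Glo viability in the same wells.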

Experiment [2] is described as follows: 10-beta competent E. coli microbial cell viability qHTS against the NCATS CANVASS Library (AID 1347376). In outline:
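10-beta competent E. coli (0.2 OD) were exposed overnight at 37C to compounds in an 11-point series. Viability was read as ATP-dependent BacTiter-Glo luminescence after 20 min at room temperature.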

The nature of experiment [3]: qHTS for H2AX Agonists against the NCATS CANVASS Library (AID 1347378). In outline: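 Following overnight seeding, CHO-K1 cells are incubated with a concentration series of compound for 3 hr at 37C (final DMSO 0.76%). Cells are then lysed, detection antibodies added, and emission ratio 665/620 nm recorded after 24 hr at room temperature.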
Experiment [4] can be described thus: qHTS for Inflammasome Signaling Inhibitors: IL-1-beta AlphaLISA screen against the NCATS CANVASS Library (AID 1347379). Particulars: THP-1 LPS/ATP, IL-1B AlphaLISA secretion, 16 h; at 57.5 µM (top of the series). In outline:
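THP-1 cells pretreated 1 hr with compound (up to 57.5 uM final), then stimulated with LPS (250 ng/mL final) and ATP (1.25 mM final). Secreted IL-1B measured by AlphaLISA after 16 hr; glyburide as positive control.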

Experiment [5] in a line: Inflammasome Signaling qHTS Counterscreen: IL-1-beta AlphaLISA counterscreen against the NCATS CANVASS Library (AID 1347381). In outline: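 Cell-free interference check: compounds added to medium spiked with 4 pg purified IL-1β. Anti-IL-1β acceptor beads (6 ug/mL) with 0.6 nM biotinylated antibody added for 1 h at RT, then streptavidin donor beads (24 ug/mL) for 30 min in the dark. AlphaLISA read at 680/615 nm.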

Experiment [6] is described as follows: Cytotoxicity qHTS for assessment of Hepg2 cells membrane integrity screened against the NCATS CANVASS Library (AID 1347387). The method in brief:
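HepG2 cells (2000/well) attached overnight, then exposed 5 hr at 37C to compounds in an 11-point series (0.59 nM - 46 uM final). LDH release from damaged membranes read fluorometrically (CytoTox-ONE; 560/590 nm) after 10 min at room temperature.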

Experiment [7] in a line: qHTS for Activators of p53 Stress Response Pathway screened against the NCATS CANVASS Library (AID 1347388). The method in brief: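 p53RE-bla HCT-116 cells (4000/well) were pre-incubated for 5 h, then treated with compound (11 points) for 16 h at 37C. After 2 h with CCF4, the 460/530 nm ratio gave reporter activation; CellTiter-Glo measured viability.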
Experiment [8] in a line: qHTS assay for small molecule disruptors of mitochondrial membrane potential screened against the NCATS CANVASS Library (AID 1347389). In outline:
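HepG2 cells (2,000/well) plated overnight, then exposed to compounds in 11-point qHTS series for 1 h at 37C before 30 min Mito-MPS dye; depolarization read as fall in red aggregate (590 nm) to green monomer (535 nm) fluorescence.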

Experiment [9] is described as follows: qHTS for activators of Nrf2/ARE signaling pathway screened against the NCATS CANVASS Library (AID 1347391). The method in brief:
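ARE-bla HepG2 beta-lactamase reporter cells exposed to compounds for 16 h at 37C; CCF4 substrate 2 h, fluorescence at ex 405 nm, em 460/530 nm. Viability by CellTiter-Glo luminescence.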

A short description of experiment [10]: qHTS for activators of dead-cell proteases activity screened against the NCATS CANVASS Library (AID 1347392). The method in brief:
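HepG2 cells, 2000/well, attached 18 h at 37C, then exposed to compounds (11-point qHTS) for 5 h. Dead-cell protease release read as luminescence from cell-impermeant AAF-aminoluciferin substrate after 15 min at room temperature.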

Experiment [11] is described as follows: qHTS for inhibitors of ER calcium dysfunction: SERCaMP assay screened against the NCATS CANVASS Library (AID 1347393). In outline: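 SH-SY5Y GLuc-SERCaMP, 1000 cells/well, 4 h attach; cpd 16 h, 37C/5% CO2; thapsigargin (added as 6x 600 nM) 4 h; coelenterazine; luminescence. Reduced reporter release = ER Ca stabilization.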
A short description of experiment [12]: Vero-766 cells viability qHTS against the NCATS CANVASS Library: Counterscreen for Zika virus inhibition assay (AID 1347394). In outline:
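This cytotoxicity counterscreen uses African green monkey Vero 766 cells in the absence of Zika virus. Compounds are incubated with cells for 72 h, and ATP-based luminescence reports viability.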

Experiment [13] in a line: qHTS for inhibitors of Wild type Zika virus screened against the NCATS CANVASS Library (AID 1347396). The method in brief:
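Protection against wild-type Zika cytopathic effect is measured in African green monkey Vero 766 cells exposed to an 11-point compound series. Surviving cells are quantified by CellTiter Glo luminescence after 72 h.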

The nature of experiment [14]: Viability qHTS for inhibitors of the SERCaMP assay screened against the NCATS CANVASS Library (AID 1347400). In outline: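 SH-SY5Y-GLuc SERCaMP MJH297-derived cells, 1000/well, plated 4 h, then exposed to compounds in an 11-point qHTS series for 48 h at 37C. Viability read as CellTiter-Glo luminescence.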
Experiment [15] in a line: Redox Reaction Profiling qHTS: Assay Interference Panel against the NCATS CANVASS Library (AID 1347401). The method in brief:
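Compounds in 11-point series incubated with 5 uM resazurin and 200 uM DTT in 50 mM HEPES pH 7.3, 50 mM NaCl. Resorufin fluorescence (Ex 525/Em 598) read before and after 15 min in the dark.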

The nature of experiment [16]: qHTS for inhibitors of Rabies Virus screened against the NCATS CANVASS Library (AID 1347402; calls by dose curve).
A short description of experiment [17]: qHTS to identify inhibitors of the type 1 interferon - major histocompatibility complex class I in skeletal muscle: primary screen against the NCATS Pharmaceutical Collection (AID 1347407). The method in brief: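 Cells were seeded with 4 ng/ml IFN-beta, incubated 1 h, then dosed with compounds over eight 1:5 steps up to 46 uM final. After 24 h at 37 C, HiBiT lytic reagent was added and luminescence read after 10 min lysis in the dark.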

Experiment [18] has as its target Protein phosphatase 1D (Homo sapiens) (UniProt O15297). The experiment can be described thus: RapidFire Mass Spectrometry qHTS Assay for Modulators of WT P53-Induced Phosphatase 1 (WIP1) (AID 1347424). In outline:
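10 nM WIP1 preincubated with compounds 1 hr at room temperature in pH 7.5 Tris buffer with 30 mM MgCl2, 1 mM TCEP; 2 uM VEPPL-pS-QETFS phosphopeptide for 5 min, formic acid quench; dephosphorylated product quantified by RapidFire MS against labelled standard.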

Experiment [19] can be described thus: qHTS to identify inhibitors of the type 1 interferon - major histocompatibility complex class I in skeletal muscle: primary screen against the NCATS Mechanism Interrogation Plate v5.0 (MIPE) Libary (AID 1347411). The method in brief:
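Immortalized human myoblasts (C25cl48) with HiBit knocked into endogenous HLA-B*08:01 were stimulated with 4 ng/ml IFN-beta and given compounds in 11-point 1:3 titration from 46 uM. After 24 h at 37 C, lytic HiBiT luminescence was read.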

Records with an inconclusive call do not appear. Activity calls are given as the source filed them. Unless noted, the call rests on the fitted dose curve; in most records, active means well fitted curve in the direction sought with a large enough effect; inconclusive means small, poorly fitted or top-dose-only effect, or another doubt; inactive means no such curve, though single readings can be large; an effect the other way counts as inactive or inconclusive.

Chain of Protein phosphatase 1D (Homo sapiens) (O15297 whole entry, looked up): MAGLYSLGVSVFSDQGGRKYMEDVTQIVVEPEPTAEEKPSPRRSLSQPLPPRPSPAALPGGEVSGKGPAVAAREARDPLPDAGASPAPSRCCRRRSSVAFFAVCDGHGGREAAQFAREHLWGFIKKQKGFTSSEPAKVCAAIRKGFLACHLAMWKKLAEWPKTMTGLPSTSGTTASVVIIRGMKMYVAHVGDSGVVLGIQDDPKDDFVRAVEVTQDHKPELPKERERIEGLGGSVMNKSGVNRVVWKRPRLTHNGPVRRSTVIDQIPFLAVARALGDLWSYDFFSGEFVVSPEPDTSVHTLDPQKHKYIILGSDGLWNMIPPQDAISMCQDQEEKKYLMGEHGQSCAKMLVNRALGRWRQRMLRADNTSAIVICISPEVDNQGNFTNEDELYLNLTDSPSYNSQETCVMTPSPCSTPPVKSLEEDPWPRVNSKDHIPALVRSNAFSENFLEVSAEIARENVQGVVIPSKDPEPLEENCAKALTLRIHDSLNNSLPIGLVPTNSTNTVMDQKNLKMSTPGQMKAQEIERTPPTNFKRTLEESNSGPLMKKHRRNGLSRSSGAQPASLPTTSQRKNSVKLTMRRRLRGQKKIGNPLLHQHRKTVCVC

For the molecule `NCC(O)c1ccc(O)cc1` (stereo not drawn), the molecule was classed as inactive in experiment [1], in experiment [2], in [3], in experiment [4], in [5] and in [6]. Moreover, the molecule was called inactive in experiment [7], in experiment [8], in experiment [9], in [10], in experiment [11] and in experiment [12]. The molecule was classed as inactive in experiment [13], in experiment [14], in experiment [15] and in [16].
For `C=C1CC[C@@]2(O)[C@H]3Cc4ccc(O)c5c4[C@@]2(CCN3CC2CC2)[C@H]1O5`, the Potency result in experiment [17] and in [18] was “inactive” throughout.
Regarding `COc1ccc(Cc2nccc3cc(OC)c(OC)cc23)cc1OC`, the Potency result in experiment [17] and in experiment [18] was “inactive” in each case.
For `C[C@]12CC[C@H]3[C@@H](CCC4=CC(=O)CC[C@@H]43)[C@@H]1CC[C@@H]2OC(=O)CCc1ccccc1`, the Potency result in experiment [17] and in experiment [18] was “inactive” throughout.
Consider `CCN(CC)CCN1C(=O)CN=C(c2ccccc2F)c2cc(Cl)ccc21`, for which the Potency entry in experiment [17] and in experiment [18] was “inactive” each time.
Consider `CCCC(C)(COC(N)=O)COC(=O)NC(C)C` (stereo not drawn), for which the Potency result in [17] and in experiment [18] was “inactive” each time.
As for `COC[C@@H](NC(C)=O)C(=O)NCc1ccccc1`, the Potency result in experiment [17], in experiment [19] and in [18] was “inactive” throughout.
For `CC(C)(N)Cc1ccc(Cl)cc1`, the Potency result in experiment [17] and in [18] was “inactive” throughout.
For `CCC(C(N)=O)N1CCCC1=O` (stereo not drawn), the Potency entry in [17] and in experiment [18] was “inactive” each time.
On to `C#CCN(C)[C@H](C)Cc1ccccc1`, for which the Potency result in experiment [17], in [19] and in experiment [18] was “inactive” throughout.
Take `CC(C)(C)CC(C)(C)c1ccc(O)cc1`: the Potency entry in [17] and in experiment [18] was “inactive” in each case.
For the molecule `COc1ccc(C(=O)c2c(C)n(CCN3CCOCC3)c3ccccc23)cc1`, the Potency result in [17] and in [18] was “inactive” throughout.
`C[C@]12CCC(=O)C(O)=C1CC[C@@H]1[C@@H]2CC[C@]2(C)C(=O)CC[C@@H]12`: the Potency entry in experiment [17], in experiment [19] and in experiment [18] was “inactive” throughout.
For the molecule `NP(N)(=O)NC(=O)c1ccc(F)cc1`, the Potency result in experiment [17] and in [18] was “inactive” each time.
Regarding `O=C(NC(O)C(Cl)(Cl)Cl)NC(O)C(Cl)(Cl)Cl` (stereo not drawn), the Potency result in [17] and in [18] was “inactive” each time.
For `CC(C)(C)NCC(O)c1cc(Cl)c(N)c(Cl)c1` (stereo not drawn), the Potency result in [17] and in experiment [18] was “inactive” throughout.
Take `O=P1(NCCCl)OCCCN1CCCl` (stereo not drawn): the Potency result in [17], in experiment [19] and in [18] was “inactive” in each case.
For `CCN(CC)C(=O)N[C@@H]1C=C2c3cccc4[nH]cc(c34)C[C@@H]2N(C)C1`, the Potency result in experiment [17] and in [18] was “inactive” throughout.
For `Cn1cc(C2=C(c3cn(C4CCN(Cc5ccccn5)CC4)c4ccccc34)C(=O)NC2=O)c2ccccc21`, the Potency result in [17], in experiment [19] and in [18] was “inactive” throughout.
Consider `Clc1ccc(CCC(Cn2ccnc2)Sc2c(Cl)cccc2Cl)cc1` (stereo not drawn), for which the Potency result in [17] and in experiment [18] was “inactive” each time.
As to `CO[C@]12CC[C@@]3(C[C@@H]1[C@](C)(O)C(C)(C)C)[C@@H]1Cc4ccc(O)c5c4[C@@]3(CCN1CC1CC1)[C@H]2O5`, the Potency in experiment [17] was 48.1 µM (active). Besides, the Potency result in [18] was “inactive”.
On to `O=C(O)c1ccc2[nH]cc(CCCCN3CC=C(c4ccccc4)CC3)c2c1`, for which the Potency entry in experiment [17] and in experiment [18] was “inactive” each time.
On to `CCCC1CCCCN1` (stereo not drawn), for which the Potency result in [17] and in [18] was “inactive” in each case.
For `CN1CCN(C(=O)O[C@H]2c3nccnc3C(=O)N2c2ccc(Cl)cn2)CC1`, the Potency entry in experiment [17] and in experiment [18] was “inactive” each time.
As for `OCCOc1ccccc1`, the Potency entry in experiment [17] and in [18] was “inactive” throughout.
`N[C@@H](Cc1ccc(Oc2cc(I)c(O)c(I)c2)c(I)c1)C(=O)O`: the Potency entry in experiment [17] is “inactive”. In addition, the Potency in [18] was 12.6 µM (active).
With `CCC(COC(=O)c1cc(OC)c(OC)c(OC)c1)(c1ccccc1)N(C)C` (stereo not drawn), the Potency entry in experiment [17] and in experiment [18] was “inactive” throughout.

For the origin of these results see PubChem BioAssay (NCATS).
